In article PMC7862700, “An all-to-all approach to the identification of sequence-specific readers for epigenetic DNA modifications on cytosine”:

Assays:
Assay in all cases: DAPPL (digital affinity profiling via proximity ligation, sequencing); 10 mM Tris-HCl pH 7.5, 50 mM NaCl, 1 mM DTT, 4% glycerol, room temperature, 30 min; GST-TFs on glutathione beads, 16-mer random dsDNA library, 0.1% formaldehyde crosslink after washing; high values mean tight binding
Conditions in all cases: protein: recombinant; tags: N-terminal GST; dsDNA, one strand shown
[1] = biological target: T1, FLI1 (Homo sapiens, UniProt Q01543 1-452)
T1 sequence: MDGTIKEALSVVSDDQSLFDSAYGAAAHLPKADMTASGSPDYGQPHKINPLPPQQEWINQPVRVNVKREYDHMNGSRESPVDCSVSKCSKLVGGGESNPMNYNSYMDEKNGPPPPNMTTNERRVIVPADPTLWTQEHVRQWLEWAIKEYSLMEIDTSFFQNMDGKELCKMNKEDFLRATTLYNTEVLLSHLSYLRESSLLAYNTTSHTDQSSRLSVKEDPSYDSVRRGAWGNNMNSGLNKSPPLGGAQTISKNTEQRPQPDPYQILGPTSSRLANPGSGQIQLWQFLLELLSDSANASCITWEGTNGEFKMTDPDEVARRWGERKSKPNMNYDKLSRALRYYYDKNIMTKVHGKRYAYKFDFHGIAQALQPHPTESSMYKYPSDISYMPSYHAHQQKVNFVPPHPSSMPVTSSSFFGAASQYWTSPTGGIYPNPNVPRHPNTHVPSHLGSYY
Summary of the method: (§1)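 A tag-only sample was pooled with DNA-barcoded human transcription factors that had been expressed in yeast as GST fusions and captured on glutathione beads. The pools were incubated for 30 min at room temperature with 200 nmole of a random double-stranded 16-mer DNA library in Tris/NaCl/DTT/glycerol buffer, then washed, crosslinked with 0.1% formaldehyde, proximity-ligated (BsaI/T4 ligase, 1 h, 37 °C), PCR-amplified and sequenced on an Illumina NextSeq500. Binding signal is each hexamer's read frequency for a factor divided by its frequency for the tag-only sample.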

[2] = biological target: T2, ELK1 (Homo sapiens, UniProt P19419 1-428)
T2 sequence: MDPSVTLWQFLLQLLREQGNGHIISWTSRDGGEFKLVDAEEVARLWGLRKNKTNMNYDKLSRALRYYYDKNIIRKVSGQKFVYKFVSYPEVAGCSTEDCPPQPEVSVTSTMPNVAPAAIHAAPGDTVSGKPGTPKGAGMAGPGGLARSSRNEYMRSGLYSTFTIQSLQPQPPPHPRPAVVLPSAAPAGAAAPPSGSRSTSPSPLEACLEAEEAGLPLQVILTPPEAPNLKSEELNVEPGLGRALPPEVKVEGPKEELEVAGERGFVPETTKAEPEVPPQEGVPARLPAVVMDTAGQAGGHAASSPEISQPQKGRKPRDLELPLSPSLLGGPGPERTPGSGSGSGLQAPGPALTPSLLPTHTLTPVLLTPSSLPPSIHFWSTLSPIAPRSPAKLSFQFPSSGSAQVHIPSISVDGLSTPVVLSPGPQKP
Summary of the method: as §1

[3] = biological target: T3, GABPA (Homo sapiens, UniProt Q06546 1-454)
T3 sequence: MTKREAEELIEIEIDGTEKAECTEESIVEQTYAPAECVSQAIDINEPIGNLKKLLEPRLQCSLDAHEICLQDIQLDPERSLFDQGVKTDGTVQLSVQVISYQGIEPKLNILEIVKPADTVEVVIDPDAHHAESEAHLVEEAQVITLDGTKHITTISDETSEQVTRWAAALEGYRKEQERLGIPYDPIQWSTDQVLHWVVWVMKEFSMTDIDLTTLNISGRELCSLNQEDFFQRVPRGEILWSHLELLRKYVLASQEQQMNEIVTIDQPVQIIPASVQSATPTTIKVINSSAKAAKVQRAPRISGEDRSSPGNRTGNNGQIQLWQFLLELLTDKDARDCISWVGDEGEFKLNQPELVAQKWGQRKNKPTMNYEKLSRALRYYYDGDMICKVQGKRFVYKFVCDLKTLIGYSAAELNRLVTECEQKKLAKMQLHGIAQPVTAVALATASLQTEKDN
Summary of the method: as §1

[4] = biological target: T4, ERG (Homo sapiens, UniProt P11308 1-479)
T4 sequence: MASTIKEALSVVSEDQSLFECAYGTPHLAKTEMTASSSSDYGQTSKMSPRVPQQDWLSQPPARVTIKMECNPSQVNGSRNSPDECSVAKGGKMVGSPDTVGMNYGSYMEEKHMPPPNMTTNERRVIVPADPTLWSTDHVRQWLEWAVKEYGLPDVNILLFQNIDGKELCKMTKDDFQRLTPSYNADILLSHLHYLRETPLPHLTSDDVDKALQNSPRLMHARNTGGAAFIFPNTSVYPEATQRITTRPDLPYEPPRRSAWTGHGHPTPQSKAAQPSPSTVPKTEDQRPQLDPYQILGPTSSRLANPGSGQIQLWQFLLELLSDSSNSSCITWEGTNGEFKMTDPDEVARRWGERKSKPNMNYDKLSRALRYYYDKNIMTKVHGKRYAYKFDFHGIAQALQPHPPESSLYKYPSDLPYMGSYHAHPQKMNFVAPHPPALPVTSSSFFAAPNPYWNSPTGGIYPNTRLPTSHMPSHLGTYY
Summary of the method: as §1

[5] = biological target: ELF1 (Homo sapiens, UniProt P32519 1-619)
Summary of the method: as §1

[6] = biological target: T5, EHF (Homo sapiens, UniProt Q9NZC4 1-300)
T5 sequence: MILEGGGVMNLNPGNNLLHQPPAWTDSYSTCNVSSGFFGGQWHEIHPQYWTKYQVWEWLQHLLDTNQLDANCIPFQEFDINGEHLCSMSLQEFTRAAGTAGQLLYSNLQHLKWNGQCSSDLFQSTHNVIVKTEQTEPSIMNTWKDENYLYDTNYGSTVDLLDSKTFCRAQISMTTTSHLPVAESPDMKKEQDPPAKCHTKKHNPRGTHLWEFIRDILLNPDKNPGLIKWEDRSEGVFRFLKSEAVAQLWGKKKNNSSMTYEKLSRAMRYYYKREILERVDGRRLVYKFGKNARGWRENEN
Summary of the method: as §1

[7] = biological target: SPI1 (Homo sapiens, UniProt P17947 1-270)
Summary of the method: as §1

[8] = biological target: SPIB (Homo sapiens, UniProt Q01892 1-262)
Summary of the method: as §1

[9] = biological target: T6, ELK3 (Homo sapiens, UniProt P41970 1-407)
T6 sequence: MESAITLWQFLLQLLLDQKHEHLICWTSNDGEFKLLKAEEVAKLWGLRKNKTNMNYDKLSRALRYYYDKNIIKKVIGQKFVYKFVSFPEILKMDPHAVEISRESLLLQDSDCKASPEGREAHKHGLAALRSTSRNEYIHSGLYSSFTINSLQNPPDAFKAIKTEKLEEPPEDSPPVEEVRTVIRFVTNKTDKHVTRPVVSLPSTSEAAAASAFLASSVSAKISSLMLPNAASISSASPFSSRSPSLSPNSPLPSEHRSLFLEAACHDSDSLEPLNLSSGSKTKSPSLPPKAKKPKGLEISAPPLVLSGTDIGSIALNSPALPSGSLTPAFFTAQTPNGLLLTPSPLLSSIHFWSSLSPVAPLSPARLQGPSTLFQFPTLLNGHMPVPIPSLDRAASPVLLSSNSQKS
Summary of the method: as §1

Chain of ELF1 (P32519 whole entry): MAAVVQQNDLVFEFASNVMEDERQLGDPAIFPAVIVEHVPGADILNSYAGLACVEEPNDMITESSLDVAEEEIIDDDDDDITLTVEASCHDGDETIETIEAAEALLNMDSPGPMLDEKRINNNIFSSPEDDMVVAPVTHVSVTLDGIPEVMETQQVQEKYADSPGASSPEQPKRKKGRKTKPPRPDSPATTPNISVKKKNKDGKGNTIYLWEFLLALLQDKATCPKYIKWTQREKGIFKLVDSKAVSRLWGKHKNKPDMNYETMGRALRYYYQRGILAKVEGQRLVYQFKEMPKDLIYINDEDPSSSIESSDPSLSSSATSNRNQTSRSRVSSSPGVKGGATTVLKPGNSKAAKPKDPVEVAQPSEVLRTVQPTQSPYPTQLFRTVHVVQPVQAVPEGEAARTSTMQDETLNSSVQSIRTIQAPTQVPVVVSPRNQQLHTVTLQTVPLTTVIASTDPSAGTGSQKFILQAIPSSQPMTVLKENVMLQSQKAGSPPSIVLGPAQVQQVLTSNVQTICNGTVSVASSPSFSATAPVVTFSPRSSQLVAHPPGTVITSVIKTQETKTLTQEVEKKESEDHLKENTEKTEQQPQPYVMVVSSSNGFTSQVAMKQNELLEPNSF
Chain of SPIB (Q01892 whole entry): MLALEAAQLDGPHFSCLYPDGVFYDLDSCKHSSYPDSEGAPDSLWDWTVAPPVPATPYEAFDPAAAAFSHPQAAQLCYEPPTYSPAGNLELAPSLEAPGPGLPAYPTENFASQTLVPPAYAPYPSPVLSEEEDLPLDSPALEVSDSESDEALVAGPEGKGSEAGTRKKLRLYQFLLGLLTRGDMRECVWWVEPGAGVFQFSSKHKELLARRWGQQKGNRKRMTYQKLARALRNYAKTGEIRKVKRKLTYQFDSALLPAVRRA

Sequence | binding signal [1] | binding signal [2] | binding signal [3] | binding signal [4] | binding signal [5] | binding signal [6] | binding signal [7] | binding signal [8] | binding signal [9]
CGTTAT | 1.14 fold enrichment (6-mer frequency, TF over GST control) | 1.11 fold enrichment (6-mer frequency, TF over GST control) | 1.11 fold enrichment (6-mer frequency, TF over GST control) | 1.1 fold enrichment (6-mer frequency, TF over GST control) | 1.17 fold enrichment (6-mer frequency, TF over GST control) | 1.07 fold enrichment (6-mer frequency, TF over GST control) | 1.11 fold enrichment (6-mer frequency, TF over GST control) | 1.16 fold enrichment (6-mer frequency, TF over GST control) | 1.26 fold enrichment (6-mer frequency, TF over GST control)
CCCCGC | 1.12 fold enrichment (6-mer frequency, TF over GST control) | 1.19 fold enrichment (6-mer frequency, TF over GST control) | 1.2 fold enrichment (6-mer frequency, TF over GST control) | 1.19 fold enrichment (6-mer frequency, TF over GST control) | 1.27 fold enrichment (6-mer frequency, TF over GST control) | 1.26 fold enrichment (6-mer frequency, TF over GST control) | 1.11 fold enrichment (6-mer frequency, TF over GST control) | 1.19 fold enrichment (6-mer frequency, TF over GST control) | 1.06 fold enrichment (6-mer frequency, TF over GST control)
TGACTA | 1.14 fold enrichment (6-mer frequency, TF over GST control) | 1.08 fold enrichment (6-mer frequency, TF over GST control) | 1.08 fold enrichment (6-mer frequency, TF over GST control) | 1.03 fold enrichment (6-mer frequency, TF over GST control) | 1.09 fold enrichment (6-mer frequency, TF over GST control) | 1.11 fold enrichment (6-mer frequency, TF over GST control) | 1.14 fold enrichment (6-mer frequency, TF over GST control) | 1.17 fold enrichment (6-mer frequency, TF over GST control) | 1.14 fold enrichment (6-mer frequency, TF over GST control)
GCGTTT | 1.1 fold enrichment (6-mer frequency, TF over GST control) | 1.04 fold enrichment (6-mer frequency, TF over GST control) | 1.11 fold enrichment (6-mer frequency, TF over GST control) | 1.14 fold enrichment (6-mer frequency, TF over GST control) | 1.08 fold enrichment (6-mer frequency, TF over GST control) | 1.14 fold enrichment (6-mer frequency, TF over GST control) | 1.05 fold enrichment (6-mer frequency, TF over GST control) | 1.13 fold enrichment (6-mer frequency, TF over GST control) | 1.2 fold enrichment (6-mer frequency, TF over GST control)
ATGCAC | 1.28 fold enrichment (6-mer frequency, TF over GST control) | 1.33 fold enrichment (6-mer frequency, TF over GST control) | 1.33 fold enrichment (6-mer frequency, TF over GST control) | 1.2 fold enrichment (6-mer frequency, TF over GST control) | 1.3 fold enrichment (6-mer frequency, TF over GST control) | 1.21 fold enrichment (6-mer frequency, TF over GST control) | 1.3 fold enrichment (6-mer frequency, TF over GST control) | 1.34 fold enrichment (6-mer frequency, TF over GST control) | 1.34 fold enrichment (6-mer frequency, TF over GST control)
GGATTT | 1.33 fold enrichment (6-mer frequency, TF over GST control) | 1.25 fold enrichment (6-mer frequency, TF over GST control) | 1.26 fold enrichment (6-mer frequency, TF over GST control) | 1.34 fold enrichment (6-mer frequency, TF over GST control) | 1.23 fold enrichment (6-mer frequency, TF over GST control) | 1.24 fold enrichment (6-mer frequency, TF over GST control) | 1.22 fold enrichment (6-mer frequency, TF over GST control) | 1.29 fold enrichment (6-mer frequency, TF over GST control) | 1.48 fold enrichment (6-mer frequency, TF over GST control)
TGTACA | 1.22 fold enrichment (6-mer frequency, TF over GST control) | 1.26 fold enrichment (6-mer frequency, TF over GST control) | 1.1 fold enrichment (6-mer frequency, TF over GST control) | 1.24 fold enrichment (6-mer frequency, TF over GST control) | 1.23 fold enrichment (6-mer frequency, TF over GST control) | 1.26 fold enrichment (6-mer frequency, TF over GST control) | 1.28 fold enrichment (6-mer frequency, TF over GST control) | 1.35 fold enrichment (6-mer frequency, TF over GST control) | 1.11 fold enrichment (6-mer frequency, TF over GST control)
TCCCTT | 1.63 fold enrichment (6-mer frequency, TF over GST control) | 1.56 fold enrichment (6-mer frequency, TF over GST control) | 1.47 fold enrichment (6-mer frequency, TF over GST control) | 1.67 fold enrichment (6-mer frequency, TF over GST control) | 1.62 fold enrichment (6-mer frequency, TF over GST control) | 1.5 fold enrichment (6-mer frequency, TF over GST control) | 1.69 fold enrichment (6-mer frequency, TF over GST control) | 1.61 fold enrichment (6-mer frequency, TF over GST control) | 1.37 fold enrichment (6-mer frequency, TF over GST control)
